# Inconclusive results are not listed. A call without a number means that no potency is given here. Calls of active or inactive are those of the source. The call rests on the fitted dose curve; in most records, active means well fitted inhibition curve with a large enough effect; inconclusive means small, poorly fitted or top-dose-only effect; inactive means no such curve, though single readings can be large or run the other way.
# Legend:
# [1] = test system: Zika virus NS2B-NS3 protease (unlinked complex); test: Primary screen GU Rhodamine qHTS for Zika virus inhibitors: Unlinked NS2B-NS3 protease assay (AID 1347159); further: nearly all actives have a fitted effect of over 60% in size
# How it was run: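 In dose–response format, inhibition of unlinked protease (25 nM) was measured with 1.5 microM bis-peptide Rhodamine110 substrate. Aprotinin served as the intraplate control.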
# [2] = test system: Zika virus NS2B-NS3 protease (linked construct); test: Primary screen NINDS Rhodamine qHTS for Zika virus inhibitors (AID 1347160); further: nearly all actives have a fitted effect of over 55% in size
# How it was run: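 Each compound, titrated, sat 15 min with 25 nM linked protease before 1.5 microM Rhodamine110 substrate went in. Fluorescence gain over the next 15 min, in pH 8.0 Tris with Tween 20, gave Hill-fitted curves.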
# Potency means the concentration at half of the fitted maximal effect.
Structure (SMILES),Potency [1],Potency [2]
CC1OC2OC(=O)C3(C)CC4C5(CO5)C5=CC(=O)OC(C)(C)C5=CC(=O)C4(C)C(C1=O)C23 (stereo unspecified),15.8 µM (active),12.6 µM (active)
Cc1cc(C(C)Nc2ccccc2C(=O)O)c2nc(N3CCOCC3)cc(=O)n2c1 (stereo unspecified),inactive,inactive
CC1(CO)CC2C(O)C3=C(CC(C)(O)C2C1)C(=O)OC3 (stereo unspecified),inactive,inactive
COc1cc2c(Nc3cc(F)c(Cl)c(Cl)c3)ncnc2cc1OCC1CCCN(C)CCC1,inactive,inactive
NC(=O)c1ccccc1Nc1ccnc(Nc2cccc(O)c2)n1,inactive,inactive
CC(C)C[C@@H](C(=O)N[C@@H](Cc1ccc(OCc2ccccc2)cc1)C(=O)NC(C)(C)C)N(C)Cc1ccc(C(C)(C)C)cc1,inactive,inactive
CC(NCCCc1cccc(C(F)(F)F)c1)c1cccc2ccccc12 (stereo unspecified),inactive,inactive
C=C1C(=O)O[C@@H]2C[C@@]3(C)CCCC(=C)[C@]3(O)C[C@H]12,inactive,inactive
Cc1c(C2=CCN(C(=O)N(C)C(C)C)CC2)nnn1-c1cccnc1F,inactive,inactive
COc1cc(/C=N\NC(=O)c2ccc3c(c2)OCO3)ccc1OCc1ccccc1,inactive,inactive
CCCCNc1ncc(C(=O)NCc2ccc(-n3ccnc3)cc2)c(NC2CCC(O)CC2)n1 (stereo unspecified),inactive,inactive
COc1ccc(C(=O)Nc2c(Cl)cncc2Cl)cc1OC1CCCC1,inactive,inactive
CO[C@H]1[C@@H](O)[C@H](O[C@H]2CC[C@@]3(C)C(CCC4C3CC[C@]35COC6(COC(=O)C6)C3CCC45O)C2)O[C@@H](C)[C@@H]1OC1OC(CO)C(OC2OC(CO)C(O)C(O)C2O)C(O)C1O (stereo partly specified),inactive,inactive
O=c1[nH]c([C@@H]2CCCN2)nc2c1oc1ccc(Cl)cc12,inactive,inactive
O=c1cc(N2CCOCC2)nc2c3ccccc3ccn12,inactive,inactive
O=C(NCCCN1CCC2(CC1)OCc1ccccc12)[C@H]1CCCN1Cc1ccccc1,inactive,inactive
O=C(Nc1nc2cc(C(F)(F)F)cc(NC3CC3)n2n1)c1cccnc1,inactive,inactive

Structure (SMILES),Potency [1],Potency [2]
Cc1ccc(C(=O)Nc2ccc(CN3CCN(C)CC3)c(C(F)(F)F)c2)cc1C#Cc1cnc2[nH]ncc2c1,inactive,inactive
CC1=CC2/C=C(\C)CCC(O)C/C=C/C(=O)OC23C(=O)NC(CC(C)C)C3C1C (stereo unspecified),inactive,inactive
Cc1cc(F)c(C(=O)Nc2cccc(-c3nncn3C(C)C)n2)cc1-n1cnc(C2CC2)c1,inactive,inactive
Cc1ccc(NC(=O)N2CCN(c3nc(N)nc4sc(-c5cccnc5)nc34)CC2)cc1,inactive,inactive
Cc1nc(C(=O)N2CCC[C@H]2Cc2nnc(-c3ccccc3)o2)c(-c2ccccc2F)s1,inactive,inactive
CC(=O)OC[C@]12[C@H](OC(C)=O)[C@H](OC(=O)c3ccccc3)[C@@H]3[C@@H](OC(C)=O)[C@]1(OC3(C)C)[C@H](C)C[C@H](OC(C)=O)[C@@H]2OC(=O)c1ccccc1,inactive,inactive
Clc1cccc(COc2cncc(N3CCNCC3)n2)c1,inactive,inactive
CCC(C)C(=O)OC1C(C)C2(O)C(C=C(CO)CC3(O)C(=O)C(C)=CC32)C2C(C)(C)C12OC(=O)C(C)C (stereo unspecified),inactive,inactive
Cc1noc(C)c1-c1cc(O)cc(C(O)c2ccccc2)c1 (stereo unspecified),inactive,inactive
COc1cc(NC(=O)c2cc(C3CC3)on2)c(OC)cc1Cl,inactive,inactive
CC(=O)O[C@@H]1[C@@H](OC(C)=O)[C@H](C)O[C@@H](O[C@H]2[C@@H]3C=CO[C@@H](O[C@@H]4O[C@H](CO)[C@@H](O)[C@H](O)[C@H]4O)[C@@H]3[C@@]3(CO)O[C@@H]23)[C@@H]1OC(=O)/C=C/c1ccccc1,inactive,inactive
C=C1C(=O)O[C@@H]2C3=C(C)CCC[C@]3(C)CC[C@@]12O,inactive,inactive
C=CC(=O)Nc1cccc(Nc2nc(Nc3ccc(NC4CN(CCF)C4)cc3OC)ncc2C(F)(F)F)c1,inactive,inactive
O=C(NCc1ccc(OC(F)(F)F)cc1)C1c2c(F)cccc2C(=O)N1CCc1ccccn1 (stereo unspecified),inactive,inactive
CCNc1nc(Nc2cc(F)c(C(=O)N3CCOCC3)cc2OC)ncc1C(F)(F)F,inactive,inactive
Cn1ncc(Cl)c1-c1cc(C(=O)N[C@H](CN)Cc2cccc(F)c2)sc1Cl,inactive,inactive

# — PubChem BioAssay (NCATS)
